Results: PubChem BioAssay (NCATS)
Results filed as inconclusive are left out. Some compounds were tested as several samples or in several runs, with calls that do not always agree. Activity calls are given as the source filed them. Calls come from the whole dose curve; as a rule, active = well fitted curve in the direction sought with a large enough effect; inconclusive = small, poorly fitted or top-dose-only effect, or another doubt; inactive = no such curve, though single readings can be large; an effect the other way counts as inactive or inconclusive.

Tests used:
MCC-26 = test: qHTS assay to identify novel small-molecules to repurpose for Merkel cell carcinoma treatment (AID 1296009); details: MCC and control cell lines, CellTiter-Glo viability, 72 h; series mostly up to 46 µM; note: nearly all actives have a fitted effect of over 60% in size
Outline: (§1)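 Cell viability, measured as CellTiter-Glo luminescence, was normalized between DMSO and no-cell wells. The cells had been exposed to 8- or 11-point compound dilutions for 72 hr at 37 degree celsius.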

MKL-1 = test: as above; details: MCC and control cell lines, CellTiter-Glo viability, 72 h; series mostly up to 46 µM
Outline: as §1

MKL-2 = test: as above; details: MCC and control cell lines, CellTiter-Glo viability, 72 h; series mostly up to 46 µM
Outline: as §1

NIH3T3 = test: as above; details: MCC and control cell lines, CellTiter-Glo viability, 72 h; at 44.8 µM (top of the series) unless noted
Outline: as §1

UISO = test: as above; details: MCC and control cell lines, CellTiter-Glo viability, 72 h; series mostly up to 46 µM
Outline: as §1

WaGa = test: as above; details: MCC and control cell lines, CellTiter-Glo viability, 72 h; series mostly up to 46 µM
Outline: as §1

C33A = test: Primary qHTS to identify gynecologic anti-cancer compounds using libraries of approved drugs and bioactive compounds (AID 1345084); details: Gynecologic cancer cell panel viability, ATPlite luminescence, 48 h; series mostly up to 57.5 µM; note: nearly all actives have a fitted effect of over 55% in size
Outline: (§2)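 48 h compound exposure at 37 C, 5% CO2; five-point qHTS. ATPlite luminescence readout of cell ATP.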

CAOV3 = test: as above; details: Gynecologic cancer cell panel viability, ATPlite luminescence, 48 h; series mostly up to 57.5 µM
Outline: as §2

CASKI = test: as above; details: Gynecologic cancer cell panel viability, ATPlite luminescence, 48 h; series mostly up to 57.5 µM
Outline: as §2

Es-2 = test: as above; details: Gynecologic cancer cell panel viability, ATPlite luminescence, 48 h; series mostly up to 57.5 µM
Outline: as §2

HeLa = test: as above; details: Gynecologic cancer cell panel viability, ATPlite luminescence, 48 h; series mostly up to 57.5 µM
Outline: as §2

Hek293T = test: as above; details: Gynecologic cancer cell panel viability, ATPlite luminescence, 48 h, control line for the selectivity index; series mostly up to 57.5 µM
Outline: as §2

JEG-3 = test: as above; details: Gynecologic cancer cell panel viability, ATPlite luminescence, 48 h; series mostly up to 57.5 µM
Outline: as §2

OV90 = test: as above; details: Gynecologic cancer cell panel viability, ATPlite luminescence, 48 h; series mostly up to 57.5 µM
Outline: as §2

PA-1 = test: as above; details: Gynecologic cancer cell panel viability, ATPlite luminescence, 48 h; series mostly up to 57.5 µM
Outline: as §2

SKOV3 = test: as above; details: Gynecologic cancer cell panel viability, ATPlite luminescence, 48 h; series mostly up to 57.5 µM
Outline: as §2

Tov-21-G = test: as above; details: Gynecologic cancer cell panel viability, ATPlite luminescence, 48 h; series mostly up to 57.5 µM
Outline: as §2

Tov112D = test: as above; details: Gynecologic cancer cell panel viability, ATPlite luminescence, 48 h; series mostly up to 57.5 µM
Outline: as §2

[1] = Drug repurposing screens with cells derived from glioblastoma tumor samples (AID 1345199); details: GBM patient neurospheres viability, ATP luminescence, 48 h; note: nearly all actives have a fitted effect of over 40% in size; note: potency is the fitted concentration of half-maximal effect
Outline: (§3)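 Primary testing used CD133+ neurospheres from four GBM patients, seven concentrations, 48 h exposure and ATP-based viability; confirmation added three slower-growing patient lines.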

astro = test: as above; details: viability, ATP luminescence, 48 h; series mostly up to 45.9 µM
Outline: as §3

[2] = at 45.9 µM (top of the series), tumour line B
[3] = at 45.9 µM (top of the series), tumour line D
[4] = at 46 µM (top of the series), tumour line A
[5] = at 46.1 µM (top of the series), tumour line C
% is set by controls: 0 for no effect and ±100 for the full control effect.

NCCCNCCSP(=O)(O)O
inactive: activity change, negative = cytotoxicity (MCC-26) 11.5% [at 9.22 µM] | activity change, negative = cytotoxicity (MKL-1) 15.3% [at 9.22 µM] | activity change, negative = cytotoxicity (MKL-2) 7.98% [at 9.22 µM] | outcome (NIH3T3) inactive [at 9.27 µM] | activity change, negative = cytotoxicity (UISO) -0.378% [at 9.22 µM] | activity change, negative = cytotoxicity (WaGa) 14.2% [at 9.22 µM] | activity change, negative = cytotoxicity (C33A) 4.43% [at 11.6 µM] | activity change, negative = cytotoxicity (CAOV3) 4.48% [at 11.6 µM] | activity change, negative = cytotoxicity (CASKI) 0.847% [at 11.6 µM] | activity change, negative = cytotoxicity (Es-2) 6.18% [at 11.6 µM] | activity change, negative = cytotoxicity (HeLa) 7.86% [at 11.6 µM] | activity change, negative = cytotoxicity (Hek293T) -0.973% [at 11.6 µM] | activity change, negative = cytotoxicity (JEG-3) -0.217% [at 11.6 µM] | activity change, negative = cytotoxicity (OV90) -0.281% [at 11.6 µM] | activity change, negative = cytotoxicity (PA-1) 1.25% [at 11.6 µM] | activity change, negative = cytotoxicity (SKOV3) 19.8% [at 11.6 µM] | activity change, negative = cytotoxicity (Tov-21-G) -2.2% [at 11.6 µM] | activity change, negative = cytotoxicity (Tov112D) 1.24% [at 11.6 µM] | activity, negative = cell killing [1, 2] -11.7% | activity, negative = cell killing [1, 3] -3.44% | activity, negative = cell killing [1, 4] -3.51% | activity, negative = cell killing [1, 5] 0.364% | Potency (astro)

CCCCNc1ccc(C(=O)OCCN(C)C)cc1
inactive: Potency (MCC-26) | Potency (MKL-1) | Potency (MKL-2) | outcome (NIH3T3) | Potency (UISO) | Potency (WaGa) | Potency (C33A) | Potency (CAOV3) | Potency (CASKI) | Potency (Es-2) | Potency (Hek293T) | Potency (JEG-3) | Potency (OV90) | Potency (PA-1) | Potency (SKOV3) | Potency (Tov-21-G) | Potency (Tov112D) | activity, negative = cell killing ([1]; at 20 µM (top of the series), tumour line C) -9.33% | Potency (astro)
active: Potency ([1]; tumour line A) 14.1 µM

CCCCOCCOCCOCc1cc2c(cc1CCC)OCO2
active: Potency ([1]; tumour line A) 31.6 µM
inactive: Potency (MCC-26) | Potency (MKL-1) | Potency (MKL-2) | Potency (UISO) | Potency (WaGa) | Potency (C33A) | Potency (CAOV3) | Potency (CASKI) | Potency (Es-2) | Potency (HeLa) | Potency (Hek293T) | Potency (JEG-3) | Potency (OV90) | Potency (PA-1) | Potency (SKOV3) | Potency (Tov-21-G) | Potency (Tov112D) | activity, negative = cell killing [1, 2] -4.83% | activity, negative = cell killing [1, 3] 11.7% | activity, negative = cell killing [1, 5] -0.263% | activity, negative = cell killing ([1]; at 91.6 µM (top of the series), tumour line B) -11.5% | activity, negative = cell killing ([1]; at 91.6 µM (top of the series), tumour line D) -27.9% | activity, negative = cell killing ([1]; at 99.2 µM (top of the series), tumour line C) 13.4% | Potency (astro)

CN(C)C(=O)Oc1ccc[n+](C)c1
inactive: Potency (MCC-26) | Potency (MKL-1) | Potency (MKL-2) | outcome (NIH3T3) | Potency (UISO) | Potency (WaGa) | Potency (C33A) | Potency (CAOV3) | Potency (CASKI) | Potency (Es-2) | Potency (HeLa) | Potency (Hek293T) | Potency (JEG-3) | Potency (OV90) | Potency (PA-1) | Potency (SKOV3) | Potency (Tov-21-G) | Potency (Tov112D) | activity, negative = cell killing [1, 2] 5.33% | activity, negative = cell killing [1, 3] -8.24% | activity, negative = cell killing [1, 4] -28.3% | activity, negative = cell killing [1, 5] -15.6% | Potency (astro)

CCCNC(C)C(=O)Nc1ccccc1C (configuration not stated)
inactive: Potency (MCC-26) | Potency (MKL-1) | Potency (MKL-2) | Potency (UISO) | Potency (WaGa) | Potency (C33A) | Potency (CAOV3) | Potency (CASKI) | Potency (Es-2) | Potency (HeLa) | Potency (Hek293T) | Potency (JEG-3) | Potency (OV90) | Potency (PA-1) | Potency (SKOV3) | Potency (Tov-21-G) | Potency (Tov112D) | activity, negative = cell killing [1, 2] -20% | activity, negative = cell killing [1, 3] -8.5% | activity, negative = cell killing [1, 5] -15.8% | Potency (astro)
